Hit rate of the full screen: of about 310,000 compounds, about 17,000 (5.5%) were called active. A call without a number means that no potency is given here. About 11% were inconclusive and are not listed. This is one part of a sample in which actives are shown more often than they occur. A number with no mark means an inactive call. The call rests on the fitted dose curve; in most records, active means well fitted inhibition curve with a large enough effect; inconclusive means small, poorly fitted or top-dose-only effect, or effect the other way; inactive means no such curve, though single readings can be large or run the other way.
Potency means the concentration at half of the fitted maximal effect.

Sequence of Nuclear receptor ROR-gamma (Mus musculus) (P51450 whole entry, looked up, the tested form may be a part): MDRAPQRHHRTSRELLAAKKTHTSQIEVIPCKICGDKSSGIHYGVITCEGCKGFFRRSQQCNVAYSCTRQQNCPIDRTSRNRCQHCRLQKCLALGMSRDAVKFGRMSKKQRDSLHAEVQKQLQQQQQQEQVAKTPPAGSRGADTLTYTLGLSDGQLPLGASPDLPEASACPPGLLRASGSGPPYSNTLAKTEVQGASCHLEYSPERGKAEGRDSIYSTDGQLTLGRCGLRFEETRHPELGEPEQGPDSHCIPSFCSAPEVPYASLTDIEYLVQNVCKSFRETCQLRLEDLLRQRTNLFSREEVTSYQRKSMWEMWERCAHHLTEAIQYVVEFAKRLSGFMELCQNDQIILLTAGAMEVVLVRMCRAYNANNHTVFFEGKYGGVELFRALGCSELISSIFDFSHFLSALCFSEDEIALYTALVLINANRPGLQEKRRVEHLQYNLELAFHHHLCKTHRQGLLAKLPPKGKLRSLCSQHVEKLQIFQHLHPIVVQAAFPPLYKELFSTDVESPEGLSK

This experiment has as its target Nuclear receptor ROR-gamma (Mus musculus) (UniProt P51450). Briefly: qHTS for inhibitors of ROR gamma transcriptional activity. Further: nearly all actives have a fitted effect of over 60% in size. Conditions: Drosophila S2 Gal4-RORgamma UAS-luciferase reporter, 20 h; series mostly up to 53.6 µM. A digest of the protocol: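 Using a luciferase readout, inhibitors were identified by reduced reporter activity in Drosophila cells coexpressing a copper-inducible Gal4–ROR gamma fusion and UAS-driven Photinus luciferase, incubated 20 hr after 700 uM copper sulfate.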
For orientation: qHTS replaces the single test concentration by a dilution series.
On to `CCC1Sc2ccc(S(=O)(=O)CCC(=O)NCc3cccs3)cc2NC1=O` (centres undefined), for which the Potency result is “inactive”.

As to `COc1ccccc1CNC(=O)c1ccc(N(C)S(=O)(=O)c2ccc(C)cc2)cc1`, the Potency result is “inactive”.

As for `O=C(Nc1ccc(NC(=O)c2cccs2)cn1)c1ccco1`, the Potency is 11.2 µM (active).

As to `CCCCNC(=O)N(O)C1N(/N=C/c2ccc(N(C)C)cc2)C(=S)SC1(C)C` (centres undefined), the Potency result is “inactive”.

Regarding `Cc1ccc(S(=O)(=O)CC(=O)Nc2nnc(C)s2)cc1`, the Potency entry was “inactive”.

For the molecule `CC(NC(=O)Nc1ccccc1)c1ccccc1` (centres undefined), the Potency result was “inactive”.

With `Cn1c(=O)c2c(nc(NCc3ccccc3)n2CC(N)=O)n(C)c1=O`, the Potency entry was “inactive”.

Consider `Cc1nc2ccccc2cc1OCc1ccc(F)cc1`, for which the Potency result is “inactive”.

Regarding `O=C(CCc1nnc2ccc(NCc3ccccc3Cl)nn12)NCC1CCN(C2CCCC2)C1` (centres undefined), the Potency result is “inactive”.

With `N#Cc1ccc(S(=O)(=O)NCC(=O)OCC(=O)NCCc2ccccc2)cc1`, the Potency result was “inactive”.

For `COc1ccc(OCc2cc(C(=O)NCC3(C)COC3)no2)c(Cl)c1`, the Potency entry was “inactive”.

On to `Cc1cccnc1NC(=O)c1cccc(S(=O)(=O)N2CCN(c3ccc(F)cc3)CC2)c1`, for which the Potency entry is “inactive”.

For `O=C(CN1C(=O)C2C3C=CC(C3)C2C1=O)Nc1nc(-c2ccccn2)cs1` (centres undefined), the Potency result was “inactive”.

As for `Cc1ccc(C(C(=O)NCC2CCCO2)N(C(=O)c2snc(C(N)=O)c2N)c2ccc(C(C)C)cc2)o1` (centres undefined), the Potency entry was “inactive”.

On to `COc1ccc(-c2nnc(NC(=O)CS(=O)(=O)c3ccc(Cl)cc3)o2)c(OC)c1`, for which the Potency was 17.8 µM (active).

With `Cc1ccc(-n2ncc3c2CC(C)(C)CC3NC(=O)CCc2cnn(C)c2)cc1` (centres undefined), the Potency result is “inactive”.

Consider `CCOC(=O)c1ccc(NC(=O)c2cc(=O)[nH]c3ccccc23)cc1`, for which the Potency entry is “inactive”.

As to `Cc1ccc(-c2nc(-c3ccncc3)no2)c(C)c1`, the Potency result was “inactive”.

Turning to `CC1CCN(C(=S)c2cccc(O)c2)CC1`, the Potency entry was “inactive”.

With `Oc1cccc(C2c3[nH]c4ccccc4c3CCN2Cc2cnn(-c3ccccc3)c2)c1` (centres undefined), the Potency result is “inactive”.

As to `O=C(c1cncc(Br)c1)N1CCN(c2ccc([N+](=O)[O-])cc2)CC1`, the Potency entry was “inactive”.

As to `CC(=O)c1nn(-c2cccc(C(F)(F)F)c2)c(=O)[nH]c1=O`, the Potency entry is “inactive”.

Regarding `CCc1cccc(C)c1N1C(=O)CN(Cc2ccccc2)C1=S`, the Potency entry is “inactive”.

Regarding `CCOCCOC(=O)C1=C(C)NC(=O)NC1c1ccc2c(c1)OCO2` (centres undefined), the Potency result was “inactive”.

Take `C=C(Br)Cn1c(CCCC)nc2ccccc21`: the Potency is 15.8 µM (active).

As to `C=CCSc1nnc(N2C(=O)C(O)=C(C(=O)c3ccco3)C2c2ccc(F)cc2)s1` (centres undefined), the Potency entry was “inactive”.

For the molecule `Cc1ccc(NC(=O)N2CCC(O)(c3cccnc3)CC2)cc1`, the Potency entry was “inactive”.

Turning to `O=C1CSc2ccc(S(=O)(=O)NCc3ccccc3)cc2N1`, the Potency result is “inactive”.

For the molecule `O=C(NCC1COc2ccccc2O1)C1(c2ccccc2)CCCC1` (centres undefined), the Potency entry is “inactive”.

For `CSC(=S)N/N=C/c1c[nH]c2ccccc12`, the Potency is 0.398 µM (active).

Turning to `Cc1ccc(Nc2nnc(SCc3ccccc3)s2)cc1`, the Potency result was “inactive”.

As to `O=C(COc1ccc2c3c(c(=O)oc2c1)CCCC3)NCC(O)c1ccccc1` (centres undefined), the Potency result was “inactive”.

For `CC(C)(C)n1nnnc1C(c1ccc2ncccc2c1)N1CCSCC1` (centres undefined), the Potency is 10 µM (active).

Regarding `N#CC1=C(N)Oc2[nH]c(=S)[nH]c(=O)c2C12C(=O)Nc1ccccc12` (centres undefined), the Potency entry is “inactive”.

For `C=CCN1C(=O)C2(OCCCO2)c2cccc(Cl)c21`, the Potency entry is “inactive”.

For `Cc1ccc(S(=O)(=O)Nc2ccc3ncccc3c2)cc1`, the Potency result is “inactive”.

As to `COc1ccc(C)cc1N(C(=O)Cn1nnc(-c2ccc(C)o2)n1)C(C(=O)NC1CCCC1)c1ccncc1` (centres undefined), the Potency result was “inactive”.

On to `Cc1ccc(C(=O)NC23CC4CC(CC(C4)C2)C3)c(Cl)c1`, for which the Potency result was “inactive”.

For `CCOc1c(Cl)cc(/C=N/O)cc1OC`, the Potency result was “inactive”.

For the molecule `CCOc1ccc(-n2c(SCC(=O)OC)nc3sc4c(c3c2=O)CCN(C)C4)cc1`, the Potency result is “inactive”.

In the case of `O=C(NCCc1cccc(F)c1)C1CCCN(c2nc3ccccc3s2)C1` (centres undefined), the Potency result is “inactive”.

Consider `CCOC(=O)CN/C=C(\C#N)c1ccc(F)cc1`, for which the Potency entry was “inactive”.

Take `O=C(Nn1cnnc1)c1cc(Cl)ccc1Cl`: the Potency entry was “inactive”.

Take `O=C(O)CC/C(=C\c1cc2c(cc1Br)OCO2)c1nc2ccccc2s1`: the Potency entry is “inactive”.

With `CC(NCC(=O)Nc1cc(Cl)cc(Cl)c1)c1ccccc1` (centres undefined), the Potency result is “inactive”.

As to `O=c1c2c(nc3nc[nH]n13)CCC2`, the Potency entry was “inactive”.

Regarding `O=C(NC1CC1)C(Cc1ccccc1)NS(=O)(=O)c1ccccc1F` (centres undefined), the Potency result was “inactive”.

With `Cc1nnc(SCC(N)=O)n1CC1CCCO1` (centres undefined), the Potency result was “inactive”.

With `Cc1ccc(N/C=C/C(=O)c2ccccc2)cc1C`, the Potency is 0.282 µM (active).

Take `COc1cc(OC)c(S(=O)(=O)Nc2ccccc2C(=O)O)cc1S(=O)(=O)Nc1ccccc1C(=O)O`: the Potency entry is “inactive”.

On to `Cc1ccc(NC(=S)N(CCCN2CCC(C)CC2)Cc2ccco2)cc1`, for which the Potency result was “inactive”.

`Cc1cccc(NC(=O)/C(=C\c2ccco2)NC(=O)c2ccccc2)c1`: the Potency result is “inactive”.

For `CCCc1cc(=O)[nH]c(SCC(=O)N2CCN(S(=O)(=O)c3ccc(C)cc3C)CC2)n1`, the activity change, negative = inhibition is 4.85% [at 10 µM].

Consider `COc1ccc(CNC(=O)CSc2n[nH]c(N)n2)cc1OC`, for which the Potency entry was “inactive”.

On to `CCC(C)NC(=O)c1nn(C)c(=O)c2ccccc12` (centres undefined), for which the Potency result was “inactive”.

For `Cc1[nH]c(C)c(S(=O)(=O)N2CCN(c3cccc(C(F)(F)F)c3)CC2)c1C(=O)N1CCCC1`, the Potency entry was “inactive”.

Consider `CCOc1ccc(NC(=O)CCCCCN2C(=O)[C@@H]3Cc4ccccc4CN3C2=O)cc1`, for which the Potency result is “inactive”.

Take `CCOc1ccc(/C=N/NC(N)=S)cc1`: the Potency is 5.01 µM (active).

Take `Cc1cccn2c(=O)c3cc(C(=O)NC4CCCCC4)sc3nc12`: the Potency entry is “inactive”.

For `COc1cc(C)cc(CN2CCC(Cc3ccccc3)CC2)c1O`, the Potency entry is “inactive”.

Consider `COc1ccc(N(Cc2ccc(N(C)C)cc2)C(=O)c2ccc(S(C)(=O)=O)cc2)cc1`, for which the Potency entry was “inactive”.

On to `COc1ccc(OC)c(NC(=O)C2CCCN2S(=O)(=O)c2cccc3nsnc23)c1` (centres undefined), for which the Potency entry is “inactive”.

For the molecule `COc1ccc(CCNC(=O)CSCc2ccc(Br)cc2)cc1OC`, the Potency entry was “inactive”.

With `Cc1cc(C)c(OCC(=O)N(Cc2cccs2)C2CCS(=O)(=O)C2)c(C)c1` (centres undefined), the Potency entry is “inactive”.

With `O=C(CN(Cc1ccc(Br)cc1)S(=O)(=O)c1ccccc1)NCc1ccncc1`, the Potency entry was “inactive”.

As for `O=C(c1ccc(Cl)c(S(=O)(=O)N2CCCCC2)c1)N1CCCCCC1`, the Potency result is “inactive”.

Turning to `COc1cc(/C=N/NC(=O)c2ccoc2C)ccc1OCCN1CCCCC1`, the Potency entry was “inactive”.

Consider `Cc1c(Cl)cccc1NC(=O)CSc1ccc(-c2cccnc2)nn1`, for which the Potency result is “inactive”.

Consider `Cc1ccc(S(=O)(=O)NNC(=S)NC(C)(C)C)cc1`, for which the Potency was 8.91 µM (active).

As to `CC(=O)Oc1c2c(c3c(c1CC=C(C)C)O[C@@]14C(=CC5CC1C(C)(C)OC4(C/C=C(\C)C(=O)O)C5=O)C3=O)OC(C)(CCC=C(C)C)C=C2` (some centres undefined), the Potency is 5.62 µM (active).

Take `CCNC(=S)N(CCc1c(C)[nH]c2ccc(C)cc12)Cc1ccco1`: the Potency is 11.2 µM (active).

On to `S=C(NC1CCCCC1)NN1CCOCC1`, for which the Potency was 8.91 µM (active).

In the case of `COc1cc(C(=O)OCC(=O)NC(C)CCc2ccccc2)cc(OC)c1OC` (centres undefined), the Potency entry was “inactive”.

With `COc1cc(C(=O)NCc2nnc(SCC(=O)Nc3nc4ccc(C)cc4s3)o2)cc(OC)c1OC`, the Potency is 2.51 µM (active).

For `Cc1cccc(C(=O)NNC(=O)c2cccc([N+](=O)[O-])c2)c1`, the Potency result is “inactive”.

For the molecule `COc1ccccc1CNS(=O)(=O)c1c(C)[nH]c(C)c1C(=O)N1CCCCC1`, the Potency result was “inactive”.

Consider `O=C(N/N=C/c1cccc([N+](=O)[O-])c1)c1ccncc1`, for which the Potency result was “inactive”.

For `Cc1cccc(CNS(=O)(=O)c2ccc(-c3cnc(C4CC4)o3)cc2)c1`, the Potency entry was “inactive”.

Regarding `CCCOc1ccc(CNC(=O)C2CCN(c3nn4c(=O)cc(C)nc4s3)CC2)cc1`, the Potency entry is “inactive”.

Consider `O=c1c2ccccc2nc(N/N=C/c2ccccc2)n1O`, for which the Potency is 11.2 µM (active).

Turning to `CC1(C)CC(=O)C=C(Nc2ccccc2)C1`, the Potency result was “inactive”.

On to `CC(=O)Oc1ccc(N(C(C)=O)S(=O)(=O)c2ccc3ccccc3c2)cc1Br`, for which the Potency entry was “inactive”.

For `CCOc1ccc(N(CC(=O)NCC2CCCO2)S(=O)(=O)c2ccc(C)cc2)cc1` (centres undefined), the Potency result is “inactive”.

For the molecule `O=C(CCN1CCN(C/C=C/c2ccccc2)CC1)Nc1ccccc1Cl`, the Potency entry is “inactive”.

For `COc1ccc(/C=N/NC(=O)c2cccc(C(F)(F)F)c2)cc1`, the Potency was 12.6 µM (active).

For the molecule `COc1cc(Cl)ccc1OCc1cc(C(=O)N(C)CCc2c(C)n[nH]c2C)no1`, the Potency entry is “inactive”.

In the case of `CCN(CC)c1ccc(C(=O)NNC(=O)CCc2nc3ccccc3c(=O)[nH]2)cc1`, the Potency entry was “inactive”.

Consider `O=C(NC1CCCC1)C(c1ccco1)N(C(=O)c1ccco1)c1ccc(F)cc1` (centres undefined), for which the Potency entry is “inactive”.

As to `O=C1/C(=C/c2ccc(F)cc2)SC(=S)N1CCCC(=O)N1CCCCC1CCO` (centres undefined), the Potency entry was “inactive”.

In the case of `O=c1c2ccccc2ncn1CCCCOc1ccccc1F`, the activity change, negative = inhibition was 12.9% [at 1.91 µM].

With `CCCCC(CC)CNCc1cccn1CCN1CCOCC1` (centres undefined), the Potency result is “inactive”.

Consider `Oc1cccc(/C=N/Nc2ccc(Cl)nn2)c1O`, for which the Potency was 1.41 µM (active).

On to `COc1ccc(CCC(C)N2CCc3ccccc3C2)cc1` (centres undefined), for which the Potency entry was “inactive”.

Consider `Cc1ccc(Cl)cc1NC(=S)N(CCN(C)C)Cc1cccs1`, for which the Potency was 11.2 µM (active).

Take `O=C(Cc1nc2ccccc2[nH]c1=O)c1ccc(Cl)cc1`: the Potency result is “inactive”.

As to `CCCn1c(C2CCCN2c2nc(-c3ccc(C)cc3)cs2)nc2cc(Cl)c(N3CCCCC3)cc21` (centres undefined), the Potency is 10 µM (active).

On to `COc1cc(/C=N\NC(=O)c2nonc2N)c(OC)cc1Br`, for which the Potency entry is “inactive”.

For `Nn1cnnc1N/N=C/c1cc([N+](=O)[O-])c(Cl)cc1Cl`, the Potency was 11.2 µM (active).

For the molecule `COc1ccc(NC(=O)Nc2cccc3cccnc23)cc1`, the Potency result is “inactive”.

With `CCOC(=O)C/C(C)=N\Nc1ccc([N+](=O)[O-])cc1[N+](=O)[O-]`, the Potency entry was “inactive”.

Turning to `CCN(CC)S(=O)(=O)c1cccc(-c2n[nH]c(=S)n2/N=C/c2ccc(C(=O)OC)cc2)c1`, the Potency result is “inactive”.

On to `CC(=O)N/C(=N/c1nc(C)cc(C)n1)Nc1ccc(F)cc1F`, for which the Potency entry was “inactive”.

For the molecule `COc1ccc(-c2nn(-c3ccccc3)cc2/C=C\C(=O)N2CCOCC2)cc1[N+](=O)[O-]`, the Potency result is “inactive”.

Turning to `O=C(O)CCCc1ccccc1`, the Potency entry was “inactive”.

The values above are taken from PubChem BioAssay AID2551 (National Center for Advancing Translational Sciences (NCATS), 2010).
